RGS4-Gao reg: modulates binding of RGS4 to human Galphao; 220,000 tested, 0.33% active; Multiplexed bead flow cytometry; actives lie on both sides; P09471; binding response (% of control), % at 10 µM; in the data active = binding response below about 49% or above about 150%; inactive = in between;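 note: fluorescent Galphao activated with aluminum fluoride binding bead-coupled RGS4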
Target sequence (P09471 whole entry, looked up): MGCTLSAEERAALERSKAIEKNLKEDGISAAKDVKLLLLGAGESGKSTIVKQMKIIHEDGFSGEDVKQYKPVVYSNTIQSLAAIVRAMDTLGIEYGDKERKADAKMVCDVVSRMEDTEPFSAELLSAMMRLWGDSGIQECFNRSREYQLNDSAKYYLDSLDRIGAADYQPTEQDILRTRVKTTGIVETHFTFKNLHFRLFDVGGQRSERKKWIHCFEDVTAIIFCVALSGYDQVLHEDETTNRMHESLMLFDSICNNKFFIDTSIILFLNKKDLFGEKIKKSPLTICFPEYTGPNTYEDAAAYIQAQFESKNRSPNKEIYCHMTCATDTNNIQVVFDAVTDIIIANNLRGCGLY
RGS8-Gao: modulates binding of RGS8 to human Galphao. P09471. multiplexed bead flow cytometry; actives lie on both sides. response (percent of control binding), % at 10 µM. 220,000 tested, 0.34% active. AID 1423; in the data active = response below about 60% or above about 140%; inactive = in between;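 note: Galphao activated as the GDP aluminium fluoride complex binding bead-coupled RGS8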
RGS16-Gao HTS: regulators of human RGS16-Galphao interaction; binding response (% of control), % at 10 µM; bead-based flow cytometry RGS16-Galphao binding, fluorescence; actives lie on both sides; 220,000 tested, 0.38% active; O15492+P09471; call rule not given here;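 note: Galphao activated by GDP with aluminum fluoride before binding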
Avidin fluor: compound fluoresces at 488/530 nm on avidin beads | AID 1775 | fluorescence (KMESF) at 10 µM | 220,000 tested, 0.38% active | compound fluorescence 488/530 nm, flow cytometry; stronger effect = higher value; in the data active = fluorescence above about 47
RGS7-Gao: human RGS7-Galphao interaction regulation; P09471; Multiplexed bead flow cytometry, RGS7-Galphao binding; actives lie on both sides; binding response (% of control), % at 10 µM; 220,000 tested, 0.35% active; in the data active = binding response below about 49% or above about 150%; inconclusive = no clear call, values can overlap the other calls; inactive = in between;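 note: fluorescent Galphao held in activated GDP-AlF4 state binding bead-coupled RGS7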
GSH fluor: GSH bead compound fluorescence profile | 190,000 tested, 0.25% active | fluorescence (KMESF) at 10 µM | AID 1776 | GSH beads flow cytometry, compound fluorescence 488/530 nm; stronger effect = higher value; in the data active = fluorescence above about 89;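 note: glutathione beads carrying GST-tagged Bcl family fusion proteins plus one bare bead set; values are compound well signal with DMSO vehicle wells as background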
* hit, by the source's call; ? = inconclusive; / = no result shown. An excerpt weighted towards active compounds, which were near 1.2% of everything screened.

SMILES	RGS4-Gao reg	RGS8-Gao	RGS16-Gao HTS	Avidin fluor	RGS7-Gao	GSH fluor
O=C(NCCO)C(=O)c1c(-c2ccccc2)cc2ccccn12	100	100	101	12	?	13
CSCCC(NC(=O)c1cccc([N+](=O)[O-])c1)c1nc2ccccc2[nH]1 (centres undefined)	100	109	105	4	100	9
Cc1ccc2c(c1)CCCN2C(=O)c1ccncc1	102	97	102	131*	143	29
Cc1cc(C)n(-c2ncnc3sc(C)c(C)c23)n1	109	103	114	53*	105	14
OC(CNCc1ccco1)Cn1c2ccccc2c2ccccc21 (centres undefined)	96	105	100	6	102	263*
Cc1cccc(NC(=O)c2ccccc2OCC(=O)N2CCCC2)c1C	99	101	100	11	?	15
COc1cc2[nH]c(=O)n(CCC(=O)NC3CCCC3)c(=O)c2cc1OC	107	103	103	68*	120	23
Cc1nnc(SCC(=O)NC(C)(C)C)n1NCc1c(F)cccc1Cl	101	101	98	11	94	11
Cn1c(=O)c2c(ncn2CC(=O)Nc2ccccc2N2CCOCC2)n(C)c1=O	106	100	103	67*	122	26
Cc1ccc([N+](=O)[O-])cc1NC(=O)/C=C/C(=O)O	96	101	96	8	?	/
CC1=NN(Cc2c(C)nn(Cc3ccccc3)c2C)C(C)(C)C1	101	99	99	5	98	10
COc1ccccc1-c1cc(C(=O)NCc2ccccc2)no1	101	100	100	48*	103	15
COc1cccc(NC(=O)CN(C)C(C)C(=O)Nc2cc([N+](=O)[O-])ccc2Cl)c1 (centres undefined)	100	99	97	12	?	14
CC(C(=O)OCc1nnc(-c2ccccc2)o1)N1C(=O)c2ccccc2C1=O (centres undefined)	111	107	119	7	112	263*
Cc1ccc(NC(=O)Nc2cnccn2)cc1Cl	102	104	100	17	105	12
CCOc1ccccc1N=C1SC(CC(=O)Nc2ccc(OC)cc2OC)C(=O)N1CCC1=CCCCC1 (centres undefined)	99	95	67	2	100	9
CCOC(=O)CCn1nc(-c2ccc(Cl)cc2)cc1N	100	97	99	48*	107	36
Nn1c(-c2ccccc2Cl)nnc1-c1ccccc1Cl	119	106	108	8	113	102*
CCCn1c(SCC(=O)Nc2cccc(Cl)c2Cl)n[nH]c1=O	106	103	111	20	103	15
COC(=O)C(C)N1C(=O)S/C(=C/c2cc(C)n(-c3ccccn3)c2C)C1=O (centres undefined)	104	104	98	8	101	267*
CCn1ncc(NC(=S)Nc2ccc3c(c2)OCO3)c1C(N)=O	101	100	99	9	100	11
O=C(CSc1nnnn1C1CCCCC1)NCc1cccs1	102	100	100	11	97	19
Cc1ccnc2nc(C(=O)Nc3nccs3)nn12	99	100	106	6	102	253*
COc1ccc(CCNC(=O)C(=O)Nc2ccc3c(c2)OCO3)cc1OC	102	104	99	12	99	15
O=C1c2ccccc2NC(c2ccc3c(c2)OCCO3)N1c1ccc2c(c1)OCCO2 (centres undefined)	107	101	103	8	102	262*
SMILES	RGS4-Gao reg	RGS8-Gao	RGS16-Gao HTS	Avidin fluor	RGS7-Gao	GSH fluor
CC(=O)Nc1cccc(NC(=O)C(=O)c2cn(CC(=O)N3CCCCC3)c3ccccc23)c1	102	101	102	8	106	22
O=C(Nc1ccc2c(c1)OCCO2)C1CCCN1S(=O)(=O)c1ccc(Cl)cc1 (centres undefined)	99	101	101	7	101	261*
CC(=O)Nc1ccc(C(=O)OC2CCCCC2=O)cc1 (centres undefined)	101	100	102	6	100	280*
c1coc(CNC2CCCCCCC2)c1	91	69	111	84*	141	11
CS(=O)(=O)N1CCN(c2ccc([N+](=O)[O-])c(NCc3ccc(Cl)cc3)c2)CC1	101	102	104	15	101	99*
COc1ccccc1C/C(N)=N/OC(=O)c1ccco1	95	96	98	10	93	10
Cc1cc(C(=O)OCc2nnc(-c3ccccc3)o2)c(C)n1-c1ccccc1	101	102	106	7	101	261*
Cc1nn(C)c(Cl)c1C(=O)NCC(=O)NCc1ccccc1	101	100	99	9	100	/
O=C(NC(=O)N1CCN(c2ccc([N+](=O)[O-])cn2)CC1)c1c(Cl)cccc1Cl	139	117	133	49*	?	/
CCOc1ccc(NC(=O)CC)cc1	106	105	107	10	?	21
O=C1N(CN2CCC3(CC2)OCCO3)c2ccccc2C12OCCCO2	95	99	104	21	100	9
CC(C)(C)c1ccc(-n2nc(C#N)c(Cl)cc2=O)cc1	103	102	102	9	?	9
CC(C)Cn1c(N2CCN(CC(=O)Nc3ccc(Cl)cc3)CC2)nc2ccccc21	99	98	99	9	98	14
CCOc1ccccc1N1CC(C(=O)Nc2ccc3c(c2)OCCO3)CC1=O (centres undefined)	99	101	101	10	?	12
CCC(CO)NCc1ccc(OC2CCCC2)cc1 (centres undefined)	99	104	100	4	103	140*
CCOC(=O)c1sc(NC(=O)CSc2nc3c(c(=O)n2-c2ccc(F)cc2)SCC3)c(C(=O)OCC)c1C	111	109	115	6	110	16
COc1ccccc1NS(=O)(=O)c1ccc(OC)c(OC)c1	106	104	98	113*	126	22
CCOC(=O)c1sc(NC(=O)CSc2nc(C)cc(C)n2)c(C#N)c1C	106	102	105	49*	108	13
CCOC(=O)/C(C#N)=C/Nc1ccccc1OC(F)(F)F	134	95	91	105*	?	/
O=C1CC[C@@H](CN(Cc2ccccn2)Cc2nc(-c3ccc(C(F)(F)F)cc3)no2)N1	102	105	114	10	103	10
Cc1cc(Nc2ncc(Cl)cc2Cl)n(-c2ccccn2)n1	102	107	118	7	100	268*
Cc1ccnc(NC(c2ccccn2)c2c(C)[nH]c3ccccc23)c1 (centres undefined)	100	101	101	10	106	11
O=c1cc[nH]c2ccc([N+](=O)[O-])cc12	101	99	99	12	?	11

Assay outcomes: PubChem, NMMLSC
